Among all 190,000 compounds or so, about 3,500 (1.8%) were called active. This is one part of a sample in which actives are shown more often than they occur. Unmarked numbers belong to inactive results.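 How the source made its calls: active means inhibition above a set limit, 3 SD over mean compound inhibition (cut at about 8.4% in these data); inactive means the rest.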
Assay: RAM signaling blockers in budding yeast – dse1pr::URA3 reporter, 5-FOA selection, primary screen (AID 868);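 further: 0% = DMSO-only wells with no growth and 100% = 10 µM 1-NA-PP1 full growth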
Conditions: S. cerevisiae dse1pr::URA3 reporter, 5-FOA growth OD615, 2 d; at 50 µM; stronger effect = higher value; analog-sensitive cbk1-as2 kinase mutant strain
For `Cc1ccc(-c2noc(CC(c3ccccc3)c3ccccc3)n2)cc1`, the inhibition was 9.59% (active). In the case of `COc1ccc(OCC(=O)OCC(=O)Nc2ccc(S(=O)(=O)N3CCCCC3)cc2)cc1`, the inhibition is reported as 4.54%. With `COc1ccc(CCNc2cc(C)nc3c(-c4ccc(Cl)cc4)c(C)nn23)cc1OC` the inhibition was -0.42%. Work on `Cc1cc(C(=O)N/N=C/c2ccccc2[N+](=O)[O-])c(C)o1` yielded an inhibition of 1.55%. In the case of `Cc1cc2c(c(=O)n1Cc1ccco1)C(c1ccccc1)C(C#N)=C(N)O2` (centres undefined), the inhibition is reported as 2.82%. Compound `Cc1cccc(CN2CCN(Cc3cnn(-c4ccccc4F)c3)CC2CCO)n1` (centres undefined) has an inhibition of -0.13%. With `COC(=O)[C@H](Cc1ccccc1)NC(=O)[C@@H]1C[C@H]1[C@@H](NC(=O)OCc1ccccc1)c1ccccc1` the inhibition was 1.21%. In the case of `Cc1ccc(CN2CCN(Cc3ccc4ncccc4c3)CC2CCO)cc1` (centres undefined), the inhibition is reported as 0.13%. `Cc1ccc(S(=O)(=O)Nc2nc(C)cc(-n3nc(C)cc3C)n2)cc1` gave an inhibition of 2.7%. In the case of `Cc1cccc(N2CCN(C(=O)c3cnn4c(C(F)F)cc(-c5ccccc5)nc34)CC2)c1C`, the inhibition is reported as 12.1% (active). In the case of `CC(=O)C1C(c2ccc(Cl)cc2)c2c(n[nH]c2C)CC1(C)O` (centres undefined), the inhibition is reported as -0.49%. `CC(NC(=S)NC1CCCCC1)C(c1ccccc1)N1CCOCC1` (centres undefined) showed an inhibition of 0.28%. With `COc1ccc2oc(-c3cccc(NC(=O)CSc4ccc(Cl)cc4)c3)nc2c1` the inhibition was 10.3% (active). In the case of `CC(/C=N/NC(=O)c1ccncc1)=C\c1ccco1`, the inhibition is reported as 1.91%. For `COc1cc(-c2nc(-c3ccncc3)no2)cc(OC)c1OC`, the inhibition was 1.83%. In the case of `COc1ccc(CC(=O)Nc2c3c(nn2-c2cccc(Cl)c2)CS(=O)C3)cc1` (centres undefined), the inhibition is reported as 2.33%. In the case of `CN(C)CCOc1cccc(Br)c1`, the inhibition is reported as 1.41%. Compound `Cc1ccccc1C(=O)Nc1ccc(N2CCCCCC2)cc1` has an inhibition of 1.43%. Work on `COc1cccc(-n2c(=S)sc3c(=O)n(-c4ccccc4OC)c(SCC4OCCO4)nc32)c1` yielded an inhibition of 7.01%. For `Cc1nc2c(C(=O)NCc3cccs3)cnn2c(C)c1Cc1ccc(F)cc1`, the inhibition was 1.27%. Compound `COc1cccc(NC(=S)N(CCc2c(C)[nH]c3ccccc23)Cc2ccco2)c1` has an inhibition of 7.14%. `Cc1cccc(-n2cnc(C(=O)NNC(=S)Nc3ccccc3)c2)n1` showed an inhibition of 1.6%. For `Cc1ccc(C(=O)NCCNS(=O)(=O)c2ccccc2)cc1`, the inhibition was 0.27%. `CCSc1nc(-c2ccc(OC)cc2)cc(-c2ccc(OC)cc2)c1C#N` gave an inhibition of 6.16%. For `CC1CCN(C(=S)c2ccc(-c3ccc(Cl)cc3Cl)o2)CC1`, the inhibition was 15.1% (active). `C=CCn1cc(-c2cccc(C(F)(F)F)c2)cc(C#N)c1=O` showed an inhibition of 1.24%. In the case of `CCN(CC)c1nc(-c2ccccc2)cc(C(F)(F)F)c1C#N`, the inhibition is reported as 10.8% (active). `CCNC(=S)N1CCC(c2nc3cc(C)c(C)cc3[nH]2)CC1` gave an inhibition of -0.13%. For `COc1ccc(CC(=O)NCc2nnc(SCC(=O)Nc3nccs3)n2C)cc1`, the inhibition was 6.82%. With `CCCNC(=O)OC[C@H]1O[C@H](CCO/N=C/[C@@H](NS(=O)(=O)c2ccc(C)cc2)[C@H](C)/C=C/CC(=O)OC)C=C[C@@H]1Oc1ccc(OC)cc1` the inhibition was 14.8% (active). `Cc1ccc2[nH]c(=O)c(CN(CC3COCCO3)C(=O)Nc3ccccc3C)cc2c1` (centres undefined) showed an inhibition of 0.63%. With `COc1ccc(-c2nnc(SC(=O)N3c4ccccc4Sc4ccccc43)o2)cc1` the inhibition was 8.49% (active). With `NC(=O)COc1ccc(NC(=O)c2ccccc2-c2ccccc2)cc1` the inhibition was 0.63%. With `CC(C)=CCCC1(C)C=Cc2c(ccc3c2[nH]c2cc(O)c(C)cc23)O1` (centres undefined) the inhibition was 21.4% (active). Work on `O=C1c2ccccc2C(=O)N1CCCc1nc(-c2ccccc2)no1` yielded an inhibition of 3.93%. With `CCCCc1nc(NCCN)c(C#N)c2c1CSC(C)(C)C2` the inhibition was 1.35%. Work on `CC(C)(C)NC(=O)COC(=O)c1cc(Br)ccc1Cl` yielded an inhibition of -0.13%. In the case of `O=C(CSc1ccc(-c2ccccc2)nn1)NCC1CCCO1` (centres undefined), the inhibition is reported as 2.21%. Work on `CCc1nnc(NC(=O)c2sc3nc(C)cc(COC)c3c2N)s1` yielded an inhibition of 1.25%. With `N#Cc1ccc(-c2ccc(F)cc2)nc1Sc1ccccc1` the inhibition was 9.92% (active). In the case of `COC(=O)[C@@H](NC(=O)Nc1cc(Cl)ccc1C)C(C)C`, the inhibition is reported as 1.68%. `CC(C)(C)[C@H]1C=C(C(=O)NCc2ccccc2)O[C@@H](OCc2ccc(CO)cc2)C1` showed an inhibition of 3.51%. Work on `CCN1CCN(C(=O)CN(C)S(=O)(=O)c2ccc3ccccc3c2)CC1` yielded an inhibition of 1.12%. `CCn1c(Cc2ccccc2)nnc1SCC(=O)Nc1ccccc1` gave an inhibition of 1.42%. For `CCOCCCNC(=O)C(NC(=O)c1ccccc1O)c1ccccc1` (centres undefined), the inhibition was 0%. With `COc1ccc(NS(=O)(=O)c2ccc(NC(C)=O)cc2)cc1OC` the inhibition was 1.03%. With `CCc1c(C)nc2c(OC)cccc2c1Cl` the inhibition was 0.88%. For `Cc1c(C(=O)NCCN2C(=O)S/C(=C\c3cccs3)C2=O)cccc1[N+](=O)[O-]`, the inhibition was 2.49%. `N/C(=N\OC(=O)CCCC(=O)O)c1ncc(C(F)(F)F)cc1Cl` gave an inhibition of 1.61%. With `C=CCc1ccccc1OCC(=O)N/N=C/c1ccccc1OCC` the inhibition was 12.4% (active). With `CCOC(=O)c1c(C)nc2c(c1C)c(=O)oc1ccccc12` the inhibition was 18.6% (active). With `COc1ccc(/C=C2\CCCC3C2=NN(C(=O)c2scnc2C)C3c2ccc(OC)cc2)cc1` (centres undefined) the inhibition was 8.89% (active). Compound `CCOC(=O)c1cnc(-n2nc(C)cc2C)nc1-n1nc(C)cc1C` has an inhibition of 1.58%. Work on `N#CC(=C1SC=CS1)c1nc(-c2ccccc2)cs1` yielded an inhibition of 3.35%. For `COCCCNC(=S)NNC(=O)C(O)(c1ccccc1)c1ccccc1`, the inhibition was 1.35%. `COc1cccc(NC(=O)CC2C(=O)NCCN2C(=S)Nc2ccc(F)cc2)c1` (centres undefined) showed an inhibition of 4.21%. Work on `COc1cccc(C(=O)Nc2cc3c(cc2Br)OCCCO3)c1` yielded an inhibition of 1.75%. Work on `CCN(CC)S(=O)(=O)c1ccc(N(C)Cc2cccc(OC)c2OC)nc1` yielded an inhibition of 2.24%. Compound `CCCNC(=O)c1c(Cl)cnn1-c1ccc(C)cc1` has an inhibition of -1.52%.
